# Data reported in PubChem BioAssay AID1256 (The Scripps Research Institute Molecular Screening Center, 2008).
# Some of the results follow. Calls of active or inactive are those of the source. Cut-off read from the data, not from the text of the source: active = inhibition above about 20%; inactive = the rest.
# Target: Neuropeptide Y receptor type 1 (Homo sapiens) (UniProt P25929)
# Experiment: NPY-Y1 receptor antagonists, selectivity check, counter-screen for NPY-Y2 antagonist project, cell-based (AID 1256);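 note: cells challenged with NPY then isoproterenol with cAMP sensed through a CNG channel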
# Conditions: cell-based NPY-Y1 antagonism counterscreen; at 3.6 µM; hits give high values
# Sequence of Neuropeptide Y receptor type 1 (Homo sapiens) (P25929 whole entry, looked up): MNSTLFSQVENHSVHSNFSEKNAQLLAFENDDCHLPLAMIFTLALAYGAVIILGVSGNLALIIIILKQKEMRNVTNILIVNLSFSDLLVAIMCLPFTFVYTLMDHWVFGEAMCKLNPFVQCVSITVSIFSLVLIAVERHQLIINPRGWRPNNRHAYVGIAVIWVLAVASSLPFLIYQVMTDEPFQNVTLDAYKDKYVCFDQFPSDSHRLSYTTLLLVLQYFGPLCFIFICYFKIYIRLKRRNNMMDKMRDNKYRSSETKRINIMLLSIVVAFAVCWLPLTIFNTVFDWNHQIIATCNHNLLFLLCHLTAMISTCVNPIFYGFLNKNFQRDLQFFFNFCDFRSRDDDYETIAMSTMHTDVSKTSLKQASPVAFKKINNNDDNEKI
row,SMILES,inhibition
1,O=C1CC(c2cccc(Cl)c2)CC(O)=C1C=Nc1ccccc1 (stereo not drawn),17.3% (inactive)
2,Cc1ccc(S(=O)(=O)N(Cc2ccc(Cl)cc2)c2ccccc2C(=O)NCc2cccnc2)cc1,28.4% (active)
3,CCOc1ccc(C(O)Cn2c(=N)n(CCN3CCCCC3)c3ccccc32)cc1 (stereo not drawn),13.1% (inactive)
4,Cc1cc(C)nc(-n2ncc3c2CC(c2ccc(C(C)C)cc2)CC3=O)n1 (stereo not drawn),20.4% (active)
5,Cc1ccccc1N1CCN(CCCOc2ccc3c(C)cc(=O)oc3c2)CC1,19.3% (inactive)
6,CCCc1nc(SCC(=O)Nc2ccccc2OC)c2c(=O)n(C)c(=O)n(C)c2n1,20.6% (active)
7,CCCCCNC(=O)Cc1ccc(OC)cc1,1.16% (inactive)
8,COc1ccc(-c2nc3ccccc3n2CCC(C)C)cc1OC,8.19% (inactive)
9,COc1ccc(/C=C/C(=O)NC(=S)NN2CCCCC2c2cccnc2)cc1 (stereo not drawn),29.1% (active)
10,COc1ccc(-c2noc(COc3ccc(Cl)c(C)c3)n2)cc1,13.3% (inactive)
11,O=C(CC(O)(C(F)(F)F)C(F)(F)F)Nc1ccc(Cl)c(Cl)c1,20.5% (active)
12,CC12CN(Cc3ccccc3)CC(C)(CN(Cc3ccccc3)C1)C2=NO,13.2% (inactive)
13,N#Cc1ccc(N2Cc3ccccc3/C2=N/C(=O)Nc2ccc(Cl)cc2)cc1,100% (active)
14,CN(C)Cc1ccc(F)cc1Sc1cc(Cl)ccc1Cl,11.3% (inactive)
15,COC(=O)c1ccc(CSc2nc3cc(Cl)ccc3o2)cc1,11.2% (inactive)
16,Cc1cc(C(=O)OCC(=O)N2c3ccccc3NC(=O)C2(C)C)c(C)n1-c1ccccc1,5.21% (inactive)
17,O=C(Nc1nnc(SCc2c(Cl)cccc2Cl)s1)C1CCCO1 (stereo not drawn),12.1% (inactive)
18,CCOc1ccc(S(=O)(=O)N/N=C(\C)c2ccc(Cl)c(Cl)c2Cl)cc1,17.7% (inactive)
